The text below walks through data of PubChem BioAssay AID2284062 (EPA ToxCast).

Molecules are shown by their SMILES. Calls of active or inactive are those of the source. How the source made its calls: active means hit-call score of the fitted dose curve at least 0.9, where 1 is the maximum; inactive means score below 0.9.

As a reminder, the AC50 is the concentration giving half of the maximal activity seen.

The target in this assay is human CK1delta CK1 Kinase, CSNK1D (gene 1453) (UniProt P48730). Put plainly: ERF_TW_ENZ_hCSNK1D: Eurofins (ERF) Enzymatic Radiometric [10 uM ATP] Assay for human CK1delta CK1 Kinase. As to the method: ERF_TW_ENZ_hCSNK1D is a biochemical, single-readout assay that uses extracted gene-proteins in a cell-free assay. Measurements were taken 0.5 hour after chemical dosing in a 96-well plate. See CK1delta Human CK1 Kinase Enzymatic Radiometric Assay [10 uM ATP], Panlabs.ERF_TW_ENZ_hCSNK1D is an assay component calculated from the ERF_TW_ENZ_hCSNK1D assay. It is designed to measure enzyme activity using a type of enzyme reporter as detected by scintillation counting with radiometry technology.Data from the assay component ERF_TW_ENZ_hCSNK1D was analyzed at the assay endpoint, ERF_TW_ENZ_hCSNK1D, in the positive analysis fitting direction relative to DMSO as the negative control and baseline of activity. Using a type of enzyme reporter, loss-of-signal activity can be used to understand changes in enzymatic activity as they relate to gene CSNK1D. To generalize the intended target to other relatable targets, this assay endpoint is annotated to the kinase intended target family, where the subfamily is serine/threonine kinase.
human CK1delta CK1 Kinase, CSNK1D (gene 1453), sequence (P48730 whole entry, looked up): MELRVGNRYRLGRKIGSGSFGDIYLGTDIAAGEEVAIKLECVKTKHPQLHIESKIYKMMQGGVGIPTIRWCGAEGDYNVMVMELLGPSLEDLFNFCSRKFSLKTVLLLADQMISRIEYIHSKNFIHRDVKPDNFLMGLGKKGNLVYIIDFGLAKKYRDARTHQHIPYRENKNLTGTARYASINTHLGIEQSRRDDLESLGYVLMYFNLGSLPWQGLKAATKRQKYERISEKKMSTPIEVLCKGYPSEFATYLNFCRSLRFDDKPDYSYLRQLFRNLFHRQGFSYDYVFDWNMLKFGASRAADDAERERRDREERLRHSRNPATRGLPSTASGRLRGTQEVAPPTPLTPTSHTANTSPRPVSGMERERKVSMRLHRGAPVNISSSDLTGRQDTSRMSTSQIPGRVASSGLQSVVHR
CK1d (h) is incubated with 8 mM MOPS pH 7.0, 0.2 mM EDTA, 200 uM KRRRALS(p)VASLPGL, 10 mM MgAcetate and [gamma-33P]-ATP (specific activity and concentration as required). The reaction is initiated by the addition of the Mg/ATP mix. After incubation for 40 minutes at room temperature, the reaction is stopped by the addition of phosphoric acid to a concentration of 0.5%. […]
Regarding `O=C(/C=C/c1ccc(O)cc1)CC(=O)/C=C/c1ccc(O)cc1`, the AC50 is 1.66 µM (active).
